# Values joined by “and” are separate entries in the source; they are usually repeats but may differ in a detail not shown here. Equal values may be shown once. Records with an inconclusive call do not appear. A call without a number means that no potency is given here. Active and inactive are the calls of the source. The call rests on the fitted dose curve; in most records, active means well fitted cell-killing curve with a large enough effect in the repeat runs; inconclusive means weak or mixed curves, or effect the other way; inactive means flat fitted curve, though single readings scatter.
# Test: qHTS assay to identify small molecule agonists of the constitutive androstane receptor (CAR) signaling pathway - cell viability counter screen (AID 1224836); further: nearly all actives have a fitted effect of over 45% in size
# Conditions: HepG2-CYP2B6-hCAR viability, CellTiter-Fluor, 23 h, PK11195 added to every well; series mostly up to 92.4 µM
# Procedure, shortened: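 HepG2 cells stably carrying hCAR and a CYP2B6-2.2kb reporter; 15-concentration compounds plus PK11195 (final 0.75 uM), 23 hr at 37 C/5% CO2. Viability read by CellTiter-Fluor fluorescence.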
# Potency means the concentration at half of the fitted maximal effect.
row,SMILES,Potency
1,C=CC(=O)OCC(CO)(COC(=O)C=C)COC(=O)C=C,13.7 µM (active) and 54.5 µM (active)
2,CSc1ccc2c(c1)C(N1CCN(C)CC1)Cc1ccccc1S2 (stereo not given),inactive
3,Cc1nc(-c2ccc3c(c2)CCN(CCC2CCC(NC(=O)/C=C/c4ccc(F)cc4)CC2)CC3)no1 (stereo not given),inactive
4,CNC(=O)c1ccccc1,inactive
5,Oc1ccc2c(c1)-c1ccccc1C2,inactive
6,CCc1cc(Cc2cc(CC)c(N)c(CC)c2)cc(CC)c1N,inactive
7,CCC(CN)=C(c1ccccc1)c1ccccc1,inactive
8,CCCCN1C(=O)[C@@H]([C@H](O)C2CCCCC2)NC(=O)C12CCN(Cc1ccc(Oc3ccc(C(=O)O)cc3)cc1)CC2,inactive
9,O=C(Oc1ccccc1)c1ccccc1C(=O)Oc1ccccc1,inactive
10,COC(=O)C1=C(C)NC(C)=C(C(=O)OCCc2ccc(N3CCN(C(c4ccccc4)c4ccccc4)CC3)cc2)C1c1cccc([N+](=O)[O-])c1 (stereo not given),inactive
11,C[C@]12CCC(=O)C=C1CC[C@@H]1[C@@H]2[C@@H](O)C[C@@]2(C)[C@H]1CC[C@]2(O)C(=O)COC(=O)CCC(=O)O,inactive
12,NC(=O)CC[C@@H]1NC(=O)[C@H](Cc2ccccc2)NC(=O)[C@H](Cc2ccc(O)cc2)NC(=O)CCSSC[C@@H](C(=O)N2CCC[C@H]2C(=O)N[C@@H](CCCN=C(N)N)C(=O)NCC(N)=O)NC(=O)[C@H](CC(N)=O)NC1=O,inactive
13,COc1cccc(N)c1,inactive
14,O=c1cccccc1O,inactive
15,CC(C)(C)C(=O)OCOC(=O)[C@@H]1N2C(=O)[C@@H](NC(=O)[C@H](N)c3ccccc3)[C@H]2SC1(C)C,inactive
